# Tau ThT inhib: blocks human tau fibril formation measured by thioflavin T; P10636; recombinant tau K18 P301L, heparin-induced fibrillization, ThT fluorescence; Potency, µM (top dose mostly 57.4 µM), inactives show top-dose activity, negative = inhibition, most hits filed as inhibitors; hit rate 2.1% among 270,000; further: nearly all actives have a fitted effect of over 55% in size
# Target sequence (P10636 561-689 P618L limits assumed): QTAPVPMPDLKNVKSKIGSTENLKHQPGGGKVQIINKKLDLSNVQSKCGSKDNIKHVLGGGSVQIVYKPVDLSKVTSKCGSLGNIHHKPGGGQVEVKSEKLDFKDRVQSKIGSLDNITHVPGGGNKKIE
#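 Heparin-induced fibrillization of the P301L-mutant K18 repeat-domain fragment of human tau was followed by ThT binding in quantitative high-throughput format.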
# Tau fluor cs: counter-screen for tau fibril formation inhibitors | hit rate 0.93% among 280,000 | Potency, µM (highest dose often 57.7 µM), for the others: at the highest dose activity change, negative = decrease | tau K18 P301L Alexa594 fluorescence, heparin fibrillization | AID 1463; further: nearly all actives have a fitted effect of over 55% in size
#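 Human tau K18 P301L (15 uM unlabeled, 0.24 uM Alexa 594-labeled) in 100 mM sodium acetate pH 7 with 20 uM heparin, 6 hr at 37 C. ThT 30 uM added, 1 hr ambient; Alexa 594 FP and total fluorescence read at 555/632 nm.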
# RORgamma inh: ROR gamma (mouse) transcription inhibition | P51450 | Drosophila S2 Gal4-RORgamma UAS-luciferase reporter, 20 h | Potency, µM (top dose mostly 53.6 µM), for inactives: at the top dose activity change, negative = inhibition, usual class: inhibitors | hit rate 5.4% among 310,000 | AID 2551; further: nearly all actives have a fitted effect of over 60% in size
# Target sequence (P51450 whole entry, looked up, the tested form may be a part): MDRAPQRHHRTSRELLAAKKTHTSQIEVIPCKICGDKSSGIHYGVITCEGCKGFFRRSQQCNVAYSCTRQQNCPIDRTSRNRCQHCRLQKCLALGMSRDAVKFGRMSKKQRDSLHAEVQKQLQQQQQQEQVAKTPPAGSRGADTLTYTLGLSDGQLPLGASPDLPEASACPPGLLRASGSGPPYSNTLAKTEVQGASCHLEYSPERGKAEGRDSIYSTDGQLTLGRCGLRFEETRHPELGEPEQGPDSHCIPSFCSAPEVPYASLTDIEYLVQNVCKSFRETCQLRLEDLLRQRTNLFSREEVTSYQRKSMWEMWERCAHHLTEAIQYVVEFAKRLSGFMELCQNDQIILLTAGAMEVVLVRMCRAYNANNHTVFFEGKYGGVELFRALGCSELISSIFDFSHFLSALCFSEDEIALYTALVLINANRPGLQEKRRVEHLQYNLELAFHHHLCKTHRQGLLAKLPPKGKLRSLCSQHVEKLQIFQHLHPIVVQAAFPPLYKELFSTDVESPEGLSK
#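 A Gal4/UAS one-hybrid system in insect cells: metallothionein-promoter Gal4–ROR gamma fusion plus Photinus luciferase reporter. Copper sulfate 700 uM final, 20 hr ambient incubation, luminescent detection after 10 min with reagent.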
# Tau FP inhib: tau fibrillization inhibition (FP); P10636; K18 P301L tau heparin fibrillization, Alexa594 FP, 6 h; Potency, µM (series often up to 57.7 µM), inactives show at the top dose activity, negative = inhibition, usual class: inhibitors; hit rate 0.39% among 280,000; AID 1468; further: nearly all actives have a fitted effect of over 55% in size
#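 Steps: dispense K18 P301L tau (15 uM plus 0.24 uM Alexa 594 tracer, final) in pH 7 sodium acetate; add compound; add heparin (20 uM final); incubate 6 hr, 37 C; add ThT (30 uM final); after 1 hr ambient, read FP.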
# Gal4-VP16 FLuc: Gal4-VP16 reporter inhibition counter-screen. Potency, µM (doses to about 53.6 µM), for inactives: at the top dose activity, negative = inhibition, hits mostly inhibitors. Drosophila S2 Gal4-VP16 UAS-luciferase, luminescence, 20 h. hit rate 3.5% among 310,000;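 further: Gal4-VP16 expression switched on by copper sulfate through the metallothionein promoter; nearly all actives have a fitted effect of over 50% in size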
# Active calls of the source: *; u = inconclusive; x = no result given; [ ] = remark or other dose. Hits are enriched below; roughly 7.3% of the tested compounds scored in any of these assays. The call rests on the fitted dose curve; in most records, active means well fitted curve in the direction sought with a large enough effect; inconclusive means small, poorly fitted or top-dose-only effect, or another doubt; inactive means no such curve, though single readings can be large; an effect the other way counts as inactive or inconclusive. On the % scale 0 is the no-effect control and ±100 the full control effect; potency means the concentration at half of the fitted maximal effect.
SMILES,Tau ThT inhib,Tau fluor cs,RORgamma inh,Tau FP inhib,Gal4-VP16 FLuc
N#C/C(=C\c1ccc(-c2ccccc2[N+](=O)[O-])o1)C(=O)Nc1nc(-c2cccs2)cs1,2.82µM*,u,u,0.4%,-0.8%
COc1cc(/C=N/Nc2nc(=O)[nH]nc2C)ccc1O,-9.1%,8.2%,11.2µM*,4.6%,-12.6%
Fc1ccccc1/C=N/n1cc(-c2ccccc2)[nH]c1=S,u,u,1.41µM*,6.5%,8.91µM*
Cc1ccc(OCC(=O)Nc2ccc([N+](=O)[O-])cc2)cc1,-2.2%,3.4%,1.2%,-2.6%,-12.5%
CC(C)CC(=O)n1sc(NC(=O)c2ccccc2)nc1=O,22.4µM*,-20.0%,22.8%,u,-0.7%
COc1ccc(C(=O)NC(=S)NCc2cccnc2)cc1Br,-7.6%,-7.6%,u,-3.5%,u
CN=C(NC1CCCCC1)c1ccc([N+](=O)[O-])cc1,x,x,-3.8%,x,-3.1%
Cc1noc(C)c1-c1ccc2ncnc(NCc3ccc(C(F)(F)F)cc3)c2c1,x,x,17.3%,x,u
Cc1ccc(-c2cn(-c3ccccc3F)c(=S)[nH]2)cc1,x,x,1.78µM*,x,7.08µM*
COc1ccc(C(=O)OC/C(O)=C(\C#N)c2nc3ccccc3[nH]2)cc1S(=O)(=O)N1CCOCC1,-11.9%,-13.0%,12.6µM*,6.7%,-10.2%
COc1ccc(-c2nn(-c3ccccc3)cc2/C=N/NC(=O)c2cccc(S(=O)(=O)Nc3ccccc3Cl)c2)cc1,3.1%,-17.9%,1.78µM*,u,1.78µM*
C=CCn1c(SCC(=O)NCC2CCCO2)nc2scc(-c3ccco3)c2c1=O (configuration not stated),u,-5.2%,-20.8%,-12.4%,5.4%
Cc1ccc(OCCN2CCN(C(=O)CCC(=O)Nc3nnc(C(C)C)s3)CC2)cc1,-13.8%,-1.7%,38.1%,-1.2%,12.6µM*
CCOc1ccc(NC(=S)NCCCc2ccccc2)cc1,-25.8%,u,5.01µM*,u,u
CCc1nn(C)c(-c2n[nH]c(=S)n2N)c1Cl,-3.3%,-0.8%,-37.0%,-4.0%,0.2%
O=C(NCc1ccc2[nH]c3c(c2c1)CCCC3)c1ccc(S(=O)(=O)N2CCCCC2)cc1,-5.8%,u,17.6%,u,1.3%
CCn1c(O)c(C=Nc2ccccc2)sc1=S,u,u,18.4%,2.6%,u
Cc1ccc(-c2noc(C(C)NS(=O)(=O)c3ccc(C)cc3)n2)cc1 (configuration not stated),-5.3%,-18.1%,x,-2.5%,x
O=C(Cn1c(=O)n(-c2cccc(C(F)(F)F)c2)c(=O)c2sccc21)NCC1CCCO1 (configuration not stated),x,x,-13.7%,x,1.4%
O=C(Nc1nnc(-c2ccco2)o1)c1ccc(Cl)cc1,-5.0%,-3.5%,0.355µM*,2.4%,0.631µM*
Cc1ccccc1N1C(=O)c2sc3nc4c(c(=O)n3c2C1=O)CCC4,u,-6.1%,-1.5%,u,-4.4%
CCC(=O)Nc1ccc(C(=O)N/N=C/c2c(C)[nH]c3ccccc23)cc1,11.2µM*,u,13.8%,u,-9.4%
Cc1ccc(C(c2nnnn2CCc2ccccc2)N2CCC(C)CC2)cc1 (configuration not stated),-3.6%,-3.5%,u,0.6%,14.1µM*
Fc1cccc2sc(Nc3nc4ccccc4s3)nc12,-20.6%,u,4.47µM*,-15.9%,7.08µM*
O=C(O)c1cc(C2CC2)nc2ccccc12,-0.7%,-7.0%,-28.5%,-0.8%,-10.1%
SMILES,Tau ThT inhib,Tau fluor cs,RORgamma inh,Tau FP inhib,Gal4-VP16 FLuc
Cc1ccc(-n2nc(C)c3c2OC(N)=C(C#N)C3c2ccc(C)o2)cc1 (configuration not stated),5.01µM*,u,-16.1%,u,-3.9%
COc1ccc(C)cc1NS(=O)(=O)c1ccc2c(c1)CCN2C(C)=O,x,x,u,x,-20.0%
O=C(CSc1nc2c([nH]c3ccccc32)c(=O)n1-c1cccc(Cl)c1)N1CCc2ccccc21,-5.1%,-11.1%,x,-11.4%,x
COc1cccc(NC(=S)Nc2ccc(Br)cc2Cl)c1,-14.6%,u,-1.8%,-12.7%,0.0%
Cc1ccc2c(c1)C(c1ccccc1)N(C(=O)c1ccccc1F)CC(=O)N2 (configuration not stated),-6.9%,-9.5%,x,0.2%,x
Nc1cc(N2CCCC2)c(Cl)cc1[N+](=O)[O-],15.8µM*,-26.0%,33.9%,-0.3%,u
CC(=O)Nc1ccc(-n2cc(-c3ccccc3)[nH]c2=S)cc1,-17.4%,-12.7%,u,0.2%,-3.2%
COc1ccc(N2C(=O)C(Cl)=C(Oc3cccc(OC)c3)C2=O)cc1,14.1µM*,-18.6%,11.2µM*,22.4µM*,u
S=C(NCc1ccc2c(c1)OCO2)NC1CC1,2.1%,2.3%,12.6µM*,-9.8%,u
COC(=O)[C@@H]1OC(c2ccccc2)O[C@H]1C(=O)OC,x,x,2.8%,x,-1.4%
O=C(CSc1ncc(-c2ccc(F)cc2)n1Cc1ccco1)Nc1nccs1,4.7%,-11.3%,-23.5%,-4.9%,-5.2%
N/C(=N\OC(=O)c1cc(Cl)ccc1Cl)c1ccccn1,8.7%,6.0%,-86.7%,4.5%,14.1µM*
O=C(Nc1cccc(N=Cc2cc(Cl)cc(Br)c2O)c1)c1ccco1,15.8µM*,-18.2%,u,-18.2%,u
Nc1c(C(=O)Nc2ccc(Cl)cc2F)sc2nc(-c3cccs3)ccc12,u,2.24µM*[quencher],x,-12.4%,x
Oc1ccc(NCc2ccccc2OCc2ccc(Cl)cc2)cc1,14.1µM*,u,x,-14.8%,x
CCn1cc(C(=O)N[C@H](C(=O)NCCO)C(C)C)c(=O)c2cc3c(cc21)OCO3,x,x,-14.2%,x,-4.9%
Cc1cc(=O)oc2cc(Oc3ccc([N+](=O)[O-])cc3[N+](=O)[O-])ccc12,u,12.6µM*[quencher],11.2µM*,-0.1%,-79.5%
CCC(=O)NC(=S)Nc1ccccc1OC,-8.7%,-5.5%,u,-3.9%,u
Cc1cc2occ(CC(=O)NC3=NCCS3)c2cc1C(C)C,-4.9%,-17.4%,-137.2%,5.5%,12.6µM*
Cc1ccccc1OCc1nnc(SCC(=O)O)n1-c1cccc(Cl)c1,x,x,10.2%,x,-0.5%
CCOc1ccccc1C(=O)N/N=C/c1c[nH]c2ccccc12,u,u,15.8µM*,7.2%,u
CCn1cc(C2=NC(C(C)C)CO2)c2ccccc21 (configuration not stated),-9.4%,-5.6%,10µM*,-2.6%,u

# Screening data deposited in PubChem by National Center for Advancing Translational Sciences (NCATS).
